Assay results reported in PubChem BioAssay.
Activity calls are given as the source filed them. Unless noted, the rule behind the calls is not given here.

Legend:
[1] = tested on: Wnt5a (protein binding on small-molecule microarray); assay: Wnt5a binders on small-molecule microarray, primary screen, biophysical, 635/667 nm fluorescence (AID 1142); details: 635 nm fluorescence, higher = more signal;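 note: fluorescence read at 667 nm with signal to noise per printed feature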
[2] = cell viability in Huh7 cells, primary screen, cytotoxicity control for HCV replication inhibitor project, CellTiter-Glo luminescence, basal, 48 h (AID 1143); details: Huh7 HCV replicon, higher = more signal, called active from +8 up or from −8 down;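 note: Huh7 hepatoma cells carrying a hepatitis C replication reporter with no stimulus; test concentration not given here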
[3] = P. aeruginosa biofilm formation inhibitors, primary screen, PAO1 strain, BacTiter-Glo luminescence, LB-PBS (AID 1144); details: 12 h, higher = more signal
[4] = CREB reporter modulators without forskolin, primary screen, cell-based, PC12, CRE-LacZ reporter, unstimulated (AID 1145); details: no forskolin, luminescence, 4.5 h, higher = more signal, called active from +8 up or from −8 down
[5] = CREB reporter modulators under forskolin, primary screen, cell-based, PC12, CRE-LacZ reporter, forskolin-stimulated (AID 1146); details: luminescence, 4.5 h, higher = more signal, called active from +8 up or from −8 down;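 note: PC12 cells with 6xCRE LacZ reporter stimulated by forskolin 10 µM; beta-galactosidase reporter signal reflecting CREB driven transcription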
[6] = molecular target: Streptavidin (Streptomyces avidinii) (UniProt P22629); assay: streptavidin binders on small-molecule microarray, primary screen, artefact control for SMM compound annotation, biophysical, 635/667 nm fluorescence (AID 1147); details: streptavidin binding, higher = more signal;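 note: signal reflects streptavidin binding to arrayed compounds as a control protein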
Sequence of Streptavidin (Streptomyces avidinii) (P22629 whole entry, looked up): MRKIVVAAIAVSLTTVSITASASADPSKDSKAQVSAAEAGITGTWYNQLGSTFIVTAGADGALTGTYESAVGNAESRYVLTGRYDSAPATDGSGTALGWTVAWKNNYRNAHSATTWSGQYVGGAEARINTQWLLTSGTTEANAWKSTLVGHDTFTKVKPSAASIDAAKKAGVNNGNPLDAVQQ

[7] = small-molecule binders of probe aInhba, primary screen, biochemical, small-molecule microarray, 635/667 nm fluorescence (AID 1148); details: higher = more signal;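 note: score merges 667nm spot fluorescence with signal-to-noise for antibody binding to printed compounds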
Torsin-1A (Homo sapiens) [8] = molecular target: Torsin-1A (Homo sapiens) (UniProt O14656); assay: torsin A binders from cell lysate, primary screen, small-molecule microarray, wild-type, 635/667 nm (AID 1149); details: COS7 hTOR1A-WT lysate, 635 nm fluorescence, higher = more signal
Sequence of Torsin-1A (Homo sapiens) (O14656 whole entry, looked up): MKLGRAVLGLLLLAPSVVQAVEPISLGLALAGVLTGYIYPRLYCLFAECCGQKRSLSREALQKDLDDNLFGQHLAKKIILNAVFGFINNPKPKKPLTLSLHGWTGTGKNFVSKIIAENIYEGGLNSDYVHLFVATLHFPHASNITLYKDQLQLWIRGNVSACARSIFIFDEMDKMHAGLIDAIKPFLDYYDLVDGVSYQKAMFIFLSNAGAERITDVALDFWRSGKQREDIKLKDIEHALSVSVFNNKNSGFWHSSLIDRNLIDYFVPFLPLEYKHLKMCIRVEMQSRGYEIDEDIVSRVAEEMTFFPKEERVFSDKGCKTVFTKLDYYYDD

Torsin-1A (Homo sapiens) [9] = molecular target: Torsin-1A (Homo sapiens) (UniProt O14656); assay: small-molecule binders of mutant TOR1A in lysate, primary screen, cell lysate, small-molecule microarray, COS7 lysate, 635/667 nm fluorescence (AID 1150); details: COS7 hTOR1A mutant lysate, 635 nm fluorescence, higher = more signal;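 note: score pools 667 nm emission and signal to noise measuring lysate protein binding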
[10] = tested on: Sonic hedgehog protein (Shh); assay: small-molecule binders of Shh protein, primary screen, biochemical, small-molecule microarray, 635/667 nm fluorescence (AID 1151); details: small-molecule microarray binding, 635 nm fluorescence; higher = more signal;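 note: Shh protein binding to compounds spotted on small-molecule microarray slides; score combines spot fluorescence intensity with signal-to-noise across triplicate slides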
[11] = E. coli DRC41 culture turbidity changes, primary screen, E. coli filamentation inducer project, strain DRC41, OD650, 48 h (AID 1152);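 note: E. coli MC1000 strain DRC41 lacking acrAB efflux pump and sulA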; details: E. coli DRC41 (acrAB sulA), higher = more signal, called active from +8 up or from −8 down
[12] = small-molecule binders of probe aLefty1, primary screen, biochemical, small-molecule microarray, 635/667 nm fluorescence (AID 1153); details: higher = more signal;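 note: score merges spot fluorescence with signal-to-noise ratio from the scanned slide images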
[13] = PSAC antagonists in infected red cells, primary screen, cell-based, P. falciparum Indochina, OD700, 1 h (AID 1154); details: P. falciparum Indochina infected RBC osmotic lysis, higher = more signal, called active from +8 up or from −8 down
[14] = PSAC antagonists in infected red cells, primary screen, cell-based, P. falciparum Indochina, OD700, 2 h (AID 1155);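 note: lysis reports solute entry through the parasite surface anion channel PSAC; channel blockers reduce lysis of infected cells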; details: P. falciparum Indochina infected erythrocytes, osmotic lysis OD700; higher = more signal, called active from +8 up or from −8 down
[15] = osmotic lysis modulators in infected erythrocytes, primary screen, PSAC antagonist project, cell-based, P. falciparum Indochina, OD700, 3 h (AID 1156); details: higher = more signal, called active from +8 up or from −8 down
[16] = PSAC antagonists in infected red cells, primary screen, cell-based, P. falciparum Indochina, OD700, 18 h (AID 1157); details: P. falciparum Indochina infected erythrocytes, osmotic lysis OD700, 18 h; higher = more signal, called active from +8 up or from −8 down
[17] = modulators of S6 phosphorylation in cells, primary screen, cell-based, A549, cytoblot, luminescence, serum-stimulated (AID 1158); details: A549 phospho-S6 cytoblot, 5 h, higher = more signal;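 note: serum-stimulated A549 lung adenocarcinoma cells; signal is phosphorylated S6 detected by cytoblot immunostaining with HRP secondary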
[18] = molecular target: NADPH oxidase 2 (Homo sapiens) (UniProt P04839); assay: NOX2-dependent H2O2 signal modulators, primary screen, NOX inhibitor project, cell-based, HEK293-NOX2, PMA-stimulated, Amplex Red fluorescence (AID 1159); details: 45 min, higher = more signal, called active from +8 up or from −8 down; note: test concentration not given here
Sequence of NADPH oxidase 2 (Homo sapiens) (P04839 whole entry, looked up): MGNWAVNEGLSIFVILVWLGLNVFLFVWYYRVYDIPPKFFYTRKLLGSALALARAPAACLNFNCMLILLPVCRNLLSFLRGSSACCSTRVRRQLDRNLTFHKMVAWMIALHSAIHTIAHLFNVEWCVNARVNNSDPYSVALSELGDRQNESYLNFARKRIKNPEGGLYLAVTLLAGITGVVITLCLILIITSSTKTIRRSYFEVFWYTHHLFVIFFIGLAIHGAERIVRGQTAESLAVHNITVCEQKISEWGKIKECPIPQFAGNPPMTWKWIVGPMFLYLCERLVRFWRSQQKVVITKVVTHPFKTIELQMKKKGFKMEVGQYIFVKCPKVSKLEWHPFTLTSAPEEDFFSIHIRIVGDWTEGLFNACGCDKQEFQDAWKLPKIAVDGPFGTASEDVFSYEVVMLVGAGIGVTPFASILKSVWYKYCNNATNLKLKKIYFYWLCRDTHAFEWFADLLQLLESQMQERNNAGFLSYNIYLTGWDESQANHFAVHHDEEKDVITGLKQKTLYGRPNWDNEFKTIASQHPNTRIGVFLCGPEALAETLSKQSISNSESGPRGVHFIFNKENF

[19] = molecular target: NADPH oxidase 4 (Homo sapiens) (UniProt Q9NPH5); assay: NOX4-dependent H2O2 signal modulators, primary screen, NOX inhibitor project, cell-based, HEK293-NOX4, tetracycline-induced, Amplex Red fluorescence (AID 1160); details: 45 min, higher = more signal, called active from +8 up or from −8 down
Sequence of NADPH oxidase 4 (Homo sapiens) (Q9NPH5 whole entry, looked up): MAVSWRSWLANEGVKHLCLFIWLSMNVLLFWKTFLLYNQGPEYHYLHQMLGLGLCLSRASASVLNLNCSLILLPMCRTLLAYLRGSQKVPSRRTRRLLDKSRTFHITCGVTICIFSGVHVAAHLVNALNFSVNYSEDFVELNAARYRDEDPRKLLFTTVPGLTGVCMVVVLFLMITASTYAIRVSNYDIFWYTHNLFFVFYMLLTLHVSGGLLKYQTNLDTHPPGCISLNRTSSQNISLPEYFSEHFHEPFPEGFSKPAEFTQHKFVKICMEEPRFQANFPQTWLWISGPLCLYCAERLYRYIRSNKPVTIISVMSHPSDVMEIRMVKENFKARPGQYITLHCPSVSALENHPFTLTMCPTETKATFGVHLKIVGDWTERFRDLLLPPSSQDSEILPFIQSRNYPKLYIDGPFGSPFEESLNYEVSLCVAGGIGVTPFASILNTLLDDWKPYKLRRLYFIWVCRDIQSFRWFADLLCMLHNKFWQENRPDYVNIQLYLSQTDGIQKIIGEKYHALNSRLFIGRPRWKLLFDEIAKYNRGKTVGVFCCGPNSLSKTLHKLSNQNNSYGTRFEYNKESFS

[20] = molecular target: NADPH oxidase 5 (Homo sapiens) (UniProt Q96PH1); assay: NOX5-dependent H2O2 signal modulators, primary screen, NOX inhibitor project, cell-based, HEK293-NOX5, Amplex Red fluorescence (AID 1161); details: HEK293-NOX5, ionomycin, 45 min, higher = more signal
Sequence of NADPH oxidase 5 (Homo sapiens) (Q96PH1 whole entry, looked up): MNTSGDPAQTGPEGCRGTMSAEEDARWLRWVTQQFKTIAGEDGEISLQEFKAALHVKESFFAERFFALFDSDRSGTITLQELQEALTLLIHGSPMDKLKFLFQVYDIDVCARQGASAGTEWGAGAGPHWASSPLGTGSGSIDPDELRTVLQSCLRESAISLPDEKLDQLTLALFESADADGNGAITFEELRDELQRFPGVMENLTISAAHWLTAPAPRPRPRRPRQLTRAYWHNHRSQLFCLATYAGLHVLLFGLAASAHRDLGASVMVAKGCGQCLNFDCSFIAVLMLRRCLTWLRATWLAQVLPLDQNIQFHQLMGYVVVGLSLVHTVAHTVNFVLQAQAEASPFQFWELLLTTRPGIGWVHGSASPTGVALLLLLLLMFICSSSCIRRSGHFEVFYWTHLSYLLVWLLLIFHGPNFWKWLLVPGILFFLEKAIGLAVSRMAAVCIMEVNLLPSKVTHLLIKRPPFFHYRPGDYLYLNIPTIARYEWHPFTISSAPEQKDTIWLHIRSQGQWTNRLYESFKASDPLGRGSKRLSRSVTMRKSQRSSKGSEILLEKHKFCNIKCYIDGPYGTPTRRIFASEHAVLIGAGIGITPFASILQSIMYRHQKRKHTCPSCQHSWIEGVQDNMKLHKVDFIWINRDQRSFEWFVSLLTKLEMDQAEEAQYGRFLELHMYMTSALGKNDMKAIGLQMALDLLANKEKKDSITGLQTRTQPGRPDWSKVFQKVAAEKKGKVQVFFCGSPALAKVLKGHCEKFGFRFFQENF

Structure (SMILES)	composite z-score [1]	z-score [2]	z-score [3]	z-score [4]	z-score [5]	composite z-score [6]	composite z-score [7]	composite z-score (Torsin-1A (Homo sapiens) [8])	composite z-score (Torsin-1A (Homo sapiens) [9])	composite z-score [10]	z-score [11]	composite z-score [12]	z-score [13]	z-score [14]	z-score [15]	z-score [16]	z-score [17]	z-score [18]	z-score [19]	z-score [20]
C[C@H]1NC(=O)C([C@@H](C)OCc2ccccc2)NC(=O)[C@@]23C(=O)N[C@@H](Cc4ccccc4)C2[C@H](C)[C@@]2(C)O[C@H]2C3/C=C/CC/C=C/CNC1=O (stereo not given in full)	-0.108	-1.24 (inactive)	1.27 (inactive)	4.21 (inactive)	-1.16 (inactive)	-0.0311	-0.122	-0.0252	0.212	0.778	1.85 (inactive)	-0.0094	1.79 (inactive)	0.76 (inactive)	0.89 (inactive)	0.107 (inactive)	0.888	1.24 (inactive)	-0.179 (inactive)	0.815
Cc1ccccc1C(O)C1C=CC2C(=O)N(C)C(=O)C2N1Nc1ccc([N+](=O)[O-])cc1[N+](=O)[O-] (stereo not given)	0.483	-0.157 (inactive)	0.262 (inactive)	0.443 (inactive)	0.57 (inactive)	1.04	0.138	-0.0091	0.94	-0.457	-1.68 (inactive)	0.591	4.34 (inactive)	1.7 (inactive)	1.06 (inactive)	0.95 (inactive)	-1.32	-0.824 (inactive)	-1.23 (inactive)	0.487
CN1C(=O)C2C=CC(C(O)c3cccc4ccccc34)N(NC(=O)OC(C)(C)C)C2C1=O (stereo not given)	0.611	0.227 (inactive)	0.489 (inactive)	1 (inactive)	0.6 (inactive)	1.51	0.723	0.104	1.41	-0.271	-0.622 (inactive)	0.966	1.15 (inactive)	0.564 (inactive)	0.0094 (inactive)	0.877 (inactive)	-1.22	-0.492 (inactive)	-3.85 (inactive)	0.409
CC1=C2[C@@H](CCc3ccccc3)OB(O)C[C@@H]2[C@@H]2C(=O)C=CC(=O)[C@@H]2C1	0.135	-0.894 (inactive)	0.0958 (inactive)	14.1 (active)	28.4 (active)	0.537	-0.0873	0.355	0.474	1.44	-0.23 (inactive)	0.0402	2.27 (inactive)	0.229 (inactive)	0.236 (inactive)	0.182 (inactive)	0.166	-0.128 (inactive)	-2 (inactive)	-3.15
COCCOC(=O)N1C(=O)[C@@]2(c3cc(C#Cc4ccc(OC)cc4)ccc31)[C@H](C(=O)N1CCc3cc(OC)c(OC)cc3C1)[C@H]1C(=O)O[C@H](c3ccccc3)[C@H](c3ccccc3)N1[C@@H]2c1ccc(OCCO)cc1	0.4	-0.831 (inactive)	-0.959 (inactive)	-1.27 (inactive)	-0.194 (inactive)	0.364	0.124	0.666	0.528	1.69	0.59 (inactive)	0.0391	6.15 (inactive)	2.99 (inactive)	1.69 (inactive)	1.42 (inactive)	0.228	-0.306 (inactive)	-1.58 (inactive)	-0.623
O=C(NCc1ccccc1)[C@]1(Cc2ccccc2)N=C(c2ccc(OCCCO)cc2)O[C@@H]1c1ccccc1	0.53	-4.62 (inactive)	-0.621 (inactive)	-0.0576 (inactive)	-1.02 (inactive)	0.621	0.0053	-0.0377	0.621	-0.468	-2.04 (inactive)	-0.225	30.1 (active)	22.5 (active)	0.578 (inactive)	2.53 (inactive)	-0.397	0.158 (inactive)	-0.503 (inactive)	-0.855
O=C1O[C@@H](c2ccccc2)[C@@H](c2ccccc2)N2[C@@H](c3ccc(O)cc3)[C@]3(C(=O)Nc4ccc(C#CC5=CCCCC5)cc43)[C@@H](C(=O)Nc3nc4ccccc4s3)[C@H]12	0.61	-1.77 (inactive)	-1.05 (inactive)	-1.02 (inactive)	-1.09 (inactive)	1.26	1.37	0.828	0.221	1.59	0.542 (inactive)	1.53	0.0488 (inactive)	1.36 (inactive)	2.66 (inactive)	1.6 (inactive)	-0.227	1.35 (inactive)	0.617 (inactive)	-0.146
COCC1=C([C@H](O)CCc2ccccc2)[C@H](CO)[C@@H]2C(=O)N(C)C(=O)[C@@H]2C1	-0.147	-0.398 (inactive)	-0.668 (inactive)	0.496 (inactive)	-1.67 (inactive)	-0.11	-0.0313	0.389	0.414	0.552	1.87 (inactive)	-0.0691	9.45 (active)	1.29 (inactive)	-0.64 (inactive)	0.254 (inactive)	0.155	-0.58 (inactive)	0.371 (inactive)	0.4
O=C(O)[C@]1(CCS(=O)(=O)c2ccccc2)N=C(c2ccc(OCCCO)cc2)O[C@@H]1c1ccccc1	0.235	0.495 (inactive)	0.869 (inactive)	0.19 (inactive)	-0.534 (inactive)	-0.0087	0.297	-0.0493	-0.301	-0.439	0.139 (inactive)	0.528	11.3 (active)	1.11 (inactive)	0.327 (inactive)	-0.169 (inactive)	-0.515	-0.298 (inactive)	0.578 (inactive)	1.1
